Assay [1] can be described thus: CCTE_Simmons_CellTiterGLO_HEK293T: Viability Assessment in CCTE's Assays for Thyroperoxidase (TPO) Inhibition, Simmons Lab (AID 2283665).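 As to AC50: cells exposed to compound for 24 h before readout; actives reduce ATP signal below DMSO vehicle meaning cytotoxicity.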 The method, boiled down:
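Luminescent ATP readout (CellTiter-Glo, 20 min at room temperature) after 24 hr exposure of HEK293T cells to 5 nM–87.5 uM final compound; signal loss relative to DMSO vehicle indicated cytotoxicity; dichlone titrated as positive control.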

Assay [2] is described as follows: Tanguay_ZF_120hpf_PFIN_legacy: (Legacy) Oregon State University Tanguay Lab 120 Hour Post-fertilization zebrafish Assay for Pectoral Fin Malformation (AID 2283648).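 Also: each larva judged yes or no for fin defect by brightfield with dead larvae skipped.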 The method, then: (§1) Tanguay_ZF_120hpf_legacy is a whole embryo, multiplexed endpoint assay using zebrafish larvae exposed for 120 hours post fertilization on a 96-well plate.Tanguay_ZF_120hpf_PFIN_legacy is one of one assay component(s) measured or calculated from the Tanguay_ZF_120hpf_legacy assay. It is designed to make measurements of zebrafish development as detected with brightfield microscopy of developing zebrafish embryos.Data from the assay component Tanguay_ZF_120hpf_PFIN_legacy was analyzed into 1 assay endpoints. This assay endpoint, Tanguay_ZF_120hpf_PFIN_legacy, was analyzed in the positive analysis fitting direction relative to DMSO as the negative control and baseline of activity. Using a type of morphology reporter, gain-of-signal activity can be used to understand changes in developmentals as they relate to the whole embryo. To generalize the intended target to other relatable targets, this assay endpoint is annotated to the zebrafish development intended target family, where the subfamily is pectoral fin morphogenesis.
(§2) Zebrafish husbandry: Tropical 5D wild-type adult zebrafish were housed in at an approximate density of 1000 per 100 gallon tank at the Sinnhuber Aquatic Research Laboratory, Oregon State University, Corvallis, OR. Each tank was kept at standard laboratory conditions of 28C on a 14-h light/10-h dark photoperiod in fish water consisting of reverse osmosis water supplemented with a commercially available salt (Instant Ocean). Spawning funnels were placed into the tanks the night prior, and embryos were collected and staged. To increase bioavailability, the chorion was enzymatically removed using pronase (63.6mg/ml, >/= 3.5U/mg, Sigma-Aldrich: P5147) at 4 hours post fertilization (hpf) using a custom automated dechorionator.Chemical exposures: Six hpf dechorionated embryos were placed 1 embryo per well in a 96-well plate prefilled with 90 ul of EM using automated embryo placement systems (AEPS). Ten microliters of each row of dilution plate 2 was added to 2 exposure plates. The final DMSO concentration used was 0.64% (vol/vol). Thirty-two embryos were also exposed to 5uM trimethyltin chloride (positive control). Plates were sealed to prevent evaporation and foil covered to reduce light exposure and kept in a 28C incubator. Embryos were statically exposed until 120 hpf. At 24 hpf, embryos were assessed for photomotor response using a custom photomotor response analysis tool (PRAT) and for developmental toxicity endpoints (MO24: mortality at 24 hpf, DP: developmental progression, SM: spontaneous movement, and NC: notochord distortion). At 120 hpf, locomotor activity was measured using Viewpoint Zebralab and assessed for 18 endpoints. Zebrafish acquisition and analysis program (ZAAP), a custom program designed to inventory, acquire, and manage zebrafish data, was used to collect developmental endpoints as either present or absent (i.e., binary responses were recorded). If mortality occurred for an embryo (at either 24 or 120 hpf), the non-mortality endpoints were not measured.

Assay [3] in a line: Tanguay_ZF_120hpf_CFIN_legacy: (Legacy) Oregon State University Tanguay Lab 120 Hour Post-fertilization zebrafish Assay for Caudal Fin Malformation (AID 2283649). The method, then: as §1, with “plate.Tanguay_ZF_120hpf_CFIN_legacy” for “plate.Tanguay_ZF_120hpf_PFIN_legacy”, “Tanguay_ZF_120hpf_CFIN_legacy” for “Tanguay_ZF_120hpf_PFIN_legacy”, “Tanguay_ZF_120hpf_CFIN_legacy,” for “Tanguay_ZF_120hpf_PFIN_legacy,”, “caudal” for “pectoral”
as §2

Assay [4] is described as follows: Tanguay_ZF_120hpf_PIG_legacy: (Legacy) Oregon State University Tanguay Lab 120 Hour Post-fertilization zebrafish Assay for Pigmentation Malformation (AID 2283650). In short, it runs like this: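 Endpoint is incidence of abnormal pigmentation at 120 hpf in dechorionated 5D zebrafish exposed singly from 6 hpf at 28C, DMSO vehicle at 0.64%. Embryos dying by 24 or 120 hpf are excluded from scoring.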

Assay [5] in a line: Tanguay_ZF_120hpf_CIRC_legacy: (Legacy) Oregon State University Tanguay Lab 120 Hour Post-fertilization zebrafish Assay for Circulatory Malformation (AID 2283651). The method, then:
as §1, with “plate.Tanguay_ZF_120hpf_CIRC_legacy” for “plate.Tanguay_ZF_120hpf_PFIN_legacy”, “Tanguay_ZF_120hpf_CIRC_legacy” for “Tanguay_ZF_120hpf_PFIN_legacy”, “Tanguay_ZF_120hpf_CIRC_legacy,” for “Tanguay_ZF_120hpf_PFIN_legacy,”, “angiogenesis.” for “pectoral fin morphogenesis.”
as §2

Assay [6] can be described thus: Tanguay_ZF_120hpf_SWIM_legacy: (Legacy) Oregon State University Tanguay Lab 120 Hour Post-fertilization zebrafish Assay for Swim Bladder Malformation (AID 2283654).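 Also: swim bladder malformation in each larva scored yes or no under brightfield.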 In short, it runs like this:
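Static waterborne exposure of single dechorionated Tropical 5D zebrafish embryos, 6–120 hpf, 28C, 0.64% DMSO final. Read-out: swim bladder malformation, present/absent, relative to DMSO negative control; trimethyltin chloride 5uM served as positive control.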

Assay [7] is described as follows: Tanguay_ZF_120hpf_TRUN_legacy: (Legacy) Oregon State University Tanguay Lab 120 Hour Post-fertilization zebrafish Assay for Truncated Body (AID 2283655). The method, then:
as §1, with “plate.Tanguay_ZF_120hpf_TRUN_legacy” for “plate.Tanguay_ZF_120hpf_PFIN_legacy”, “Tanguay_ZF_120hpf_TRUN_legacy” for “Tanguay_ZF_120hpf_PFIN_legacy”, “Tanguay_ZF_120hpf_TRUN_legacy,” for “Tanguay_ZF_120hpf_PFIN_legacy,”, “embryonic” for “pectoral fin”
as §2

Assay [8] can be described thus: Tanguay_ZF_120hpf_NC_legacy: (Legacy) Oregon State University Tanguay Lab 120 Hour Post-fertilization zebrafish Assay for Notochord and Tail Malformation (AID 2283656). In short, it runs like this:
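Binary notochord-distortion calls, made by brightfield inspection, form the read-out; activity is fitted in the positive direction against DMSO. Exposure ran statically from 6 to 120 hpf at 28C with 0.64% DMSO.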

Assay [9] in a line: Tanguay_ZF_120hpf_TR_legacy: (Legacy) Oregon State University Tanguay Lab 120 Hour Post-fertilization zebrafish Assay for Touch Response (AID 2283667). The method, boiled down: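 Readout is presence or absence of touch response in 120 hpf zebrafish larvae, assessed by brightfield observation after continuous static exposure at 28C. Final vehicle was 0.64% (vol/vol) DMSO.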
A short description of assay [10]: CCTE_Padilla_ZF_144hpf_TERATOSCORE: (Legacy) CCTE's 144 Hour Post-fertilization zebrafish Assay Teratoscore, Padilla Lab (AID 2283679; active = hit-call score of the fitted dose curve at least 0.9, where 1 is the maximum; inactive = score below 0.9;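 also: zebrafish embryos with chorions exposed by immersion from 6-8 hpf to 5 dpf with daily renewal; teratogenicity score from eye scoring of death hatching and malformations at 144 hpf; higher score means more developmental defects relative to DMSO baseline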). In short, it runs like this: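 Larvae scored by eye at 144 hpf for death, hatching and malformations after a day in clean Hanks'. Before that, daily-renewed exposure at 80 uM (0.4% DMSO, 26C) from roughly 6-8 hpf through 5 dpf, 4 embryos per chemical.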

Values joined by “and” are separate entries in the source; they are usually repeats but may differ in a detail not shown here. Equal entries are not always repeated. Records with an inconclusive call do not appear. Active and inactive are the calls of the source. The calls were made as follows, unless noted: active = hit-call score of the fitted dose curve at least 0.9, where 1 is the maximum; inconclusive = response in the unintended direction; inactive = score below 0.9.

Turning to `CCc1cccc(O)c1`, in assay [1], the result was inactive.

Regarding `COc1ccccc1O`, the call in assay [1] was inactive.

In the case of `CCCCCCCCCCCCS`, the AC50 in assay [1] is 83.5 µM (active).

In the case of `O=c1cc(-c2ccc(O)cc2)oc2cc(O)cc(O)c12`, in [1], the compound was classed as inactive.

Turning to `Cc1cccc(O)c1`, the compound was called inactive in [1].

Regarding `CCCCCCCCOC(=O)c1ccc(O)cc1`, the AC50 in [1] is 24.4 µM (active).

For `CCCCOCCOCCO`, the compound was called inactive in assay [2], in assay [3], in [4], in assay [5], in assay [6] and in [7]. Also, the compound was called inactive in assay [8] and in [9].

For the compound `C#C[C@]1(O)CC[C@H]2[C@@H]3CCc4cc(O)ccc4[C@H]3CC[C@@]21C`, the compound was classed as inactive in assay [2], in assay [3], in [4], in assay [5], in assay [6] and in [7]. Further, the result in [8] and in assay [9] was inactive. Also, the results for the AC50 in assay [1] and in assay [10] were 37.5 µM (active) and 5.77 µM (active), respectively.

For the compound `O=C(O)CS`, the result in assay [1] was inactive.

Take `CCCCCCOc1ccc(O)cc1`: in [1], the AC50 was 66.1 µM (active).

As to `COC(=O)c1ccc(C(=O)OC)cc1`, the outcome in assay [2], in assay [3], in assay [5], in [7] and in assay [8] was inactive. Further, the AC50 in assay [6] was 12.3 µM (active); in [10] it was 4.57 µM (active).

Consider `c1ccc2scnc2c1`, for which the call in assay [1] was inactive.

Turning to `C[C@]12CC[C@@H]3c4ccc(O)cc4CC[C@H]3[C@@H]1CC[C@@H]2O`, the result in assay [3], in assay [4], in assay [5], in assay [6], in assay [7] and in assay [8] was inactive. For the same compound, the result in assay [1] and in assay [9] was inactive. For the same compound, the AC50 in assay [10] is 12 µM (active).

Regarding `NC(N)=S`, the call in assay [1] was inactive.

Consider `CCC(C)(C)C1CCC(=O)CC1`, for which the outcome in assay [1] was inactive.

For `[O-]/[N+](=N\O)c1ccccc1`, the outcome in assay [1] was inactive.

On to `CCCc1ccc(O)cc1`, for which the AC50 in assay [1] is 87.9 µM (active).

With `CC(=O)Nc1cc(S(=O)(=O)O)cc2cc(S(=O)(=O)O)c(N=Nc3ccccc3)c(O)c12`, in assay [1], the AC50 was 17.3 µM (active).

For `C=C(C)C(N)=O`, the compound was called inactive in [2], in [3], in assay [4], in assay [5], in [6] and in assay [7]. The outcome in [8] and in assay [9] was inactive.

With `CC(C)(C)c1cccc(O)c1`, in assay [1], the result was inactive.

Consider `O=C(c1ccc(OCCN2CCCCC2)cc1)c1c(-c2ccc(O)cc2)sc2cc(O)ccc12`, for which the result in assay [2], in assay [3], in assay [5], in assay [7] and in [8] was inactive. Further, the AC50 in assay [1] was 20 µM (active); in assay [10] it was 86.8 µM (active).

Take `CCCc1ccc(N)cc1`: the result in [1] was inactive.

Regarding `CN1CCc2cccc3c2[C@H]1Cc1ccc(O)c(O)c1-3`, the AC50 in assay [1] is 14.4 µM (active).

Regarding `CCCCC/C=C\C=C\C(=O)OCC`, the AC50 in [1] is 88.6 µM (active).

Regarding `CC/C(=C(\c1ccccc1)c1ccc(OCCN(C)C)cc1)c1ccccc1`, the compound was called inactive in assay [2], in assay [3], in assay [4], in assay [5], in [6] and in assay [7]. In addition, the outcome in [8] and in assay [9] was inactive. Further, the AC50 in assay [1] is 8.72 µM (active) and 6.64 µM (active); in assay [10] it was 1.43 µM (active) and 1.58 µM (active).

On to `CC(=O)OC/C=C(C)/C=C/C=C(C)/C=C/C1=C(C)CCCC1(C)C`, for which the compound was classed as inactive in assay [1].

For `O=C1OC2(c3ccc(O)cc3Oc3cc(O)ccc32)c2ccccc21`, in assay [1], the compound was classed as inactive.

In the case of `CCCCCCCCCCCCOCCOS(=O)(=O)O`, the AC50 in assay [1] is 78.3 µM (active).

By AC50 is commonly meant the concentration at which the activity in the assay is half-maximal.

These data come from PubChem BioAssay (EPA / NIEHS).
